These results are taken from PubChem BioAssay (NCATS).

Records with an inconclusive call do not appear. Unmarked numbers belong to inactive results. Activity calls are given as the source filed them. Calls come from the whole dose curve; as a rule, active = well fitted curve in the direction sought with a large enough effect; inconclusive = small, poorly fitted or top-dose-only effect, or another doubt; inactive = no such curve, though single readings can be large; an effect the other way counts as inactive or inconclusive.

Assay [1] addresses Rap guanine nucleotide exchange factor 3 (Homo sapiens) (UniProt O95398). Kind of assay: Confirmatory qHTS for antagonist of cAMP-regulated guanine nucleotide exchange factor 3 (EPAC1) (AID 1645880).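 For activity, negative = inhibition: plate controls were DMSO only for no effect and full effect of the ATA control for full effect.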 Note: nearly all actives have a fitted effect of over 55% in size. Note: potency is the fitted concentration of half-maximal effect. The conditions noted are these: EPAC1 Rap1B-BODIPY-GDP exchange, fluorescence; activity, negative = inhibition: at 115 µM (top of the series). An outline of the steps:
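Released BODIPY-GDP fluoresces less than Rap1-bound BODIPY-GDP; the signal is followed at 480/540 nm at 5-min intervals over 30 min, after 5 min at room temperature. Reactions contain 100 nM EPAC1, 250 nM RAP1B-BODIPY-GDP and 50 uM GDP; results are normalized to ATA and DMSO.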

For assay [2] the target is unchanged. As to the kind of experiment: Confirmatory qHTS for agonist of cAMP-regulated guanine nucleotide exchange factor 3 (EPAC1) (AID 1645881).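 For activation: EPAC1 catalysed release of BODIPY-GDP from Rap1B seen as fluorescence loss; 100% = effect of cAMP agonist control.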 Note: nearly all actives have a fitted effect of over 75% in size. Note: potency is the fitted concentration of half-maximal effect.
Assay [3] addresses Rap guanine nucleotide exchange factor 4 (Homo sapiens) (UniProt Q8WZA2). Kind of assay: Confirmatory qHTS for antagonist of cAMP-regulated guanine nucleotide exchange factor 4 (EPAC2) (AID 1645885). For activity change, negative = inhibition: % is set by controls: 0 for no effect and ±100 for the full control effect. Note: nearly all actives have a fitted effect of over 25% in size. Note: potency is the fitted concentration of half-maximal effect.
In assay [4] the target is Rap guanine nucleotide exchange factor 3 (Homo sapiens) (UniProt O95398). As to the kind of experiment: Counterscreen qHTS for antagonist of cAMP-regulated guanine nucleotide exchange factor 3 (EPAC1) (AID 1645888). Note: % of control where 0% means no effect. An outline of the steps: (§1)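 Measured: fluorescence of BODIPY-GDP bound to Rap1B, which falls as exchange proceeds. Conditions include 50 uM competing GDP, 5 and 30 min reads, and a later cAMP challenge for antagonist detection.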
Rap guanine nucleotide exchange factor 3 (Homo sapiens), sequence (O95398 whole entry, looked up): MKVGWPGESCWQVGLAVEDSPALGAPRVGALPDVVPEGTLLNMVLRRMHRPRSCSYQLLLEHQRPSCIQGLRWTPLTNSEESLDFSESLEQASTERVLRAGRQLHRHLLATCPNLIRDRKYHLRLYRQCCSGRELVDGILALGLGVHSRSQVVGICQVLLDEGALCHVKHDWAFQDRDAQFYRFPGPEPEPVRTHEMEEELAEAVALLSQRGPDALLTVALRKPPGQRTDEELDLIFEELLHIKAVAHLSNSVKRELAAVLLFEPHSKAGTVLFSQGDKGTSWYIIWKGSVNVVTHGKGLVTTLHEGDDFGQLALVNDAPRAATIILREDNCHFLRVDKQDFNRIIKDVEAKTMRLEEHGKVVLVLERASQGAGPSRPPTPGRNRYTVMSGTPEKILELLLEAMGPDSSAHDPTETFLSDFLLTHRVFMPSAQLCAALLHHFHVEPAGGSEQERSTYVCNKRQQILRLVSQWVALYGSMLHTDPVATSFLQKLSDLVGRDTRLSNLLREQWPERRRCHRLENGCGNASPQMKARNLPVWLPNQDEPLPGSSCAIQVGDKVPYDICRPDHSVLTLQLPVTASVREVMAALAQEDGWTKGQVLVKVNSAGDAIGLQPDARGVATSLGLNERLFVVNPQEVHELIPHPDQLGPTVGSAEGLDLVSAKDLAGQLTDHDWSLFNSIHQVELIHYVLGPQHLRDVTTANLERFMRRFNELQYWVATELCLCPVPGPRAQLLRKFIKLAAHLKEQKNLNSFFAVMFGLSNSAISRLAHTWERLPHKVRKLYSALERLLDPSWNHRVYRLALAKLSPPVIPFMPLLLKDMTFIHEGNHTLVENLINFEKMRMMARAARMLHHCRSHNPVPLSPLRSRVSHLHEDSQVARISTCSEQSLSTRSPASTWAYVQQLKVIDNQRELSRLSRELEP

The target is the same in assay [5]. Kind of assay: Counterscreen qHTS for agonist of cAMP-regulated guanine nucleotide exchange factor 3 (EPAC1) (AID 1645889). For activation: % of control where 0% means no effect. Note: nearly all actives have a fitted effect of over 40% in size. Note: potency is the fitted concentration of half-maximal effect. The method, boiled down: as §1

Rap guanine nucleotide exchange factor 4 (Homo sapiens), sequence (Q8WZA2 whole entry, looked up): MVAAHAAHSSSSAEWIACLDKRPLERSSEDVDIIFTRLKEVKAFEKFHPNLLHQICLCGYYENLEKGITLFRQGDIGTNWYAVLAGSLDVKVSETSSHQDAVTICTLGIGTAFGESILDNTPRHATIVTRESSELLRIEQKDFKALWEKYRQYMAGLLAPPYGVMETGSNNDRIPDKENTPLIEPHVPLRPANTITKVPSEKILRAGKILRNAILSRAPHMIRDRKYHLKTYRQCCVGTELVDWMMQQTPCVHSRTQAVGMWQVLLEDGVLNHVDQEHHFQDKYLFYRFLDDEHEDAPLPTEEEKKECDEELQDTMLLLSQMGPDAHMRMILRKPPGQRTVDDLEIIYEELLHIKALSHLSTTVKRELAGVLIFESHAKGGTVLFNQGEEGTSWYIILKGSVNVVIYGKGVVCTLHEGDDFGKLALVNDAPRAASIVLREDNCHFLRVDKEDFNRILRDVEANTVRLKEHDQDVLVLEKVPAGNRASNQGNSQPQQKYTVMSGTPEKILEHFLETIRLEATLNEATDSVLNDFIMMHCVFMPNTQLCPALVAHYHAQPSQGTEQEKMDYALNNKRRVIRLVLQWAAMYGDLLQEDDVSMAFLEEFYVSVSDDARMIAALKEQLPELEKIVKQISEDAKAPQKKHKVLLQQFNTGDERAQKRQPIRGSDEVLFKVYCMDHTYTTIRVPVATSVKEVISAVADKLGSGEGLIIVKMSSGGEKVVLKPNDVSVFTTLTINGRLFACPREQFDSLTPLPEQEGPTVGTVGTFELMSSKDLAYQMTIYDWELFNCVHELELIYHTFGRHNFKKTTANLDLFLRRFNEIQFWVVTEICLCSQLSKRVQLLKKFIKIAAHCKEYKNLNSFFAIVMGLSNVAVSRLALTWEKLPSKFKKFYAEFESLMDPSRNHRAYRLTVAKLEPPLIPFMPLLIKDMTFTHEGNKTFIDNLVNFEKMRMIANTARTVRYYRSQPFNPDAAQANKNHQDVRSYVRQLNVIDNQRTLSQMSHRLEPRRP

As for `O=C1CCC(C(=O)Nc2ccccc2N2CCCC2)=NN1`, the Potency result in assay [1], in assay [2], in assay [3] and in assay [4] was “inactive” throughout.

`COC(=O)C1=C(C)N(c2ccc(OC)cc2)C(C)=C(C(=O)OC)C1c1ccccc1`: the Potency entry in assay [1], in assay [2], in assay [3] and in assay [4] was “inactive” throughout.

Take `CC(=O)c1cccc(NC2c3ccccc3C(=O)N2Cc2ccc3c(c2)OCO3)c1` (configuration not stated): the Potency entry in assay [1], in assay [2], in assay [3] and in assay [4] was “inactive” each time.

As for `COc1cc2c(cc1OC)C(c1cccc(Cl)c1)CC(=O)N2` (configuration not stated), the Potency result in assay [1], in assay [2], in assay [3] and in assay [4] was “inactive” in each case.

With `O=C1COc2ccc(C(=O)COC(=O)c3ccc4ccccc4n3)cc2N1`, the Potency in assay [1] was 75.7 µM (active). Also, the Potency result in assay [2], in assay [3], in assay [4] and in assay [5] was “inactive” each time.

As for `Cc1ccc(CNC(=O)CN(c2cc(C)cc(C)c2)S(=O)(=O)c2c(C)[nH]c(=O)[nH]c2=O)cc1`, the Potency result in assay [1], in assay [2], in assay [3] and in assay [4] was “inactive” in each case.

As to `Cc1ccc(NC(=O)N2CC3CCCN3c3ccccc32)cc1Cl` (configuration not stated), the Potency entry in assay [1], in assay [2], in assay [3] and in assay [4] was “inactive” each time.

Take `Nc1ncnc2c1nc(Sc1ccc(Cl)cc1)n2[C@@H]1O[C@@H]2COP(=O)(O)O[C@H]2[C@H]1O`: the Potency in assay [1] is 0.213 µM (active); in assay [2], 0.355 µM (active); in assay [3] it was 0.675 µM (active). The Potency entry in assay [4] is “inactive”.

For the molecule `COc1cc2c(cc1NC(=O)C(C)Oc1ccc(Cl)cc1Cl)oc1ccccc12` (configuration not stated), the Potency entry in assay [1], in assay [2], in assay [3] and in assay [4] was “inactive” in each case.

As to `O=C1CSC(c2ccc(Cl)cc2Cl)N1c1ccccn1` (configuration not stated), the Potency entry in assay [1], in assay [2], in assay [3] and in assay [4] was “inactive” in each case.

With `COc1ccc([N+](=O)[O-])cc1-c1nc2ccccc2nc1-c1ccccc1`, the Potency entry in assay [1], in assay [2] and in assay [4] was “inactive” throughout. Further, the Potency in assay [3] is 0.0301 µM (active).

Take `CC(=O)c1cccc(NC(=O)Cn2cc(C(=O)c3cccc(Cl)c3)c(=O)c3ccc(C)nc32)c1`: the Potency result in assay [1], in assay [2] and in assay [4] was “inactive” each time. For the same molecule, the outcome in assay [3] was “inactive [at 12.7 µM]”.

`O=C(c1ccccc1Br)N(Cc1ccco1)Cc1ccco1`: the Potency result in assay [1], in assay [2], in assay [3], in assay [4] and in assay [5] was “inactive” throughout.

Consider `COc1ccc(N2CCN(CC(O)COc3ccc(C(C)C)c(C)c3)CC2)cc1` (configuration not stated), for which the Potency entry in assay [1], in assay [2], in assay [3], in assay [4] and in assay [5] was “inactive” throughout.

Take `O=c1onc(-c2ccccc2)n1-c1cc(Cl)cc(Cl)c1`: the Potency entry in assay [1], in assay [2], in assay [3], in assay [4] and in assay [5] was “inactive” each time.

On to `O=C1/C(=C\c2cccc(O)c2O)SC(=S)N1Cc1ccccc1`, for which the Potency in assay [1] was 75.7 µM (active). The Potency entry in assay [2], in assay [3] and in assay [4] was “inactive” throughout.

Consider `COc1ccc(C(NC(=O)c2cc(OC)ccc2OC)c2ccccc2)cc1` (configuration not stated), for which the Potency entry in assay [1], in assay [2], in assay [3] and in assay [4] was “inactive” in each case.

Regarding `COc1ccc(C(=O)Nc2ccc(NC(=O)c3cccs3)cc2)cc1OC`, the Potency result in assay [1], in assay [2], in assay [3], in assay [4] and in assay [5] was “inactive” in each case.

Regarding `CC(=O)c1ccccc1NC(=O)COC(=O)CSCC(=O)Nc1cc(C)on1`, the Potency entry in assay [1], in assay [2], in assay [3] and in assay [4] was “inactive” in each case.

Turning to `CCOc1cc(-c2ccc(OC(=O)c3ccc(OC)cc3)c(OC)c2)cc(=O)c2c(C)oc(C)c12`, the Potency in assay [1] is 75.7 µM (active). Besides, the Potency result in assay [2], in assay [3] and in assay [4] was “inactive” in each case.

As for `COc1ccc(NC(=O)CN(C)C(=O)c2cn(-c3ccccc3)nc2-c2cccnc2)cc1`, the Potency result in assay [1], in assay [2], in assay [3] and in assay [4] was “inactive” each time.

Consider `COC(=O)c1c(SC)nc2ccccc2c1OCc1ccc(Cl)cc1`, for which the Potency result in assay [1], in assay [2], in assay [3] and in assay [4] was “inactive” each time.

In the case of `COc1ccc(-n2c(O)c(/C=N/NS(=O)(=O)c3cc(C)ccc3C)c3ccccc3c2=O)cc1OC`, the Potency result in assay [1], in assay [2] and in assay [4] was “inactive” each time. Also, the Potency in assay [3] was 33.8 µM (active).

As for `C=CCN1C(=O)/C(=C/C=C2/N(CC)c3ccc(S(=O)(=O)N(C)C)cc3N2CC)SC1=S`, the Potency entry in assay [1], in assay [2] and in assay [3] was “inactive” in each case. For the same molecule, in assay [4], the activity change, negative = inhibition is -11.8% [at 30.8 µM]. Moreover, the activation in assay [5] is 14.5% [at 30.8 µM].

On to `O=S(=O)(Nc1ccccc1N1CCCCC1)c1ccccc1`, for which the Potency result in assay [1], in assay [2], in assay [3] and in assay [4] was “inactive” throughout.

As for `Cc1nnc(N2CCC(C(=O)NC3CCCCC3)CC2)c2nn(-c3ccccc3)c(C)c12`, the Potency entry in assay [1], in assay [2], in assay [3], in assay [4] and in assay [5] was “inactive” each time.

On to `COc1cc(SC)ccc1C(=O)NC1CCCc2ccccc21` (configuration not stated), for which the Potency entry in assay [1], in assay [2] and in assay [4] was “inactive” each time. Besides, in assay [3], the Potency is 30.1 µM (active).

Regarding `CCCCCCOC(=O)C(C#N)c1nc2ccccc2nc1N1CCCCC1` (configuration not stated), the Potency result in assay [1], in assay [2], in assay [3] and in assay [4] was “inactive” throughout.

Take `CCOc1ccc(-n2cnc3scc(-c4ccc(OC)c(OC)c4)c3c2=O)cc1`: the Potency entry in assay [1], in assay [2], in assay [3] and in assay [4] was “inactive” each time.

As to `CC(=O)Nc1ccc(/C(C)=N/NC(=O)c2ccc(COc3ccccc3Cl)o2)cc1`, the Potency result in assay [1], in assay [2] and in assay [3] was “inactive” each time. For the same molecule, the activity change, negative = inhibition in assay [4] was 0.248% [at 30.8 µM]. The activation in assay [5] is 15.7% [at 30.8 µM].

For `CCOc1cc(CNc2ccc(O)cc2)ccc1OCc1ccc(Cl)cc1`, the Potency in assay [1] was 84.9 µM (active). Also, the Potency entry in assay [2], in assay [3] and in assay [4] was “inactive” in each case.

Take `COc1ccc(N=Nc2nc3ccc(Br)cc3n2C)cc1`: the Potency result in assay [1], in assay [2], in assay [3] and in assay [4] was “inactive” each time. Moreover, in assay [5], the Potency is 50.1 µM (active).
